Legend:
[1] = molecular target: T1, Aspartate--tRNA(Asp/Asn) ligase (Mycobacterium tuberculosis (strain ATCC 25618 / H37Rv)) (UniProt P9WFW3); experiment: Assay for Asp RNA synthetase-1 from Mycobacterium tuberculosis; type: functional; set-up: scale not given: direction of the effect not stated beside the values; conditions: 30 µM; further: in the data most compounds retested in dose-response had high values
T1 sequence (whole entry): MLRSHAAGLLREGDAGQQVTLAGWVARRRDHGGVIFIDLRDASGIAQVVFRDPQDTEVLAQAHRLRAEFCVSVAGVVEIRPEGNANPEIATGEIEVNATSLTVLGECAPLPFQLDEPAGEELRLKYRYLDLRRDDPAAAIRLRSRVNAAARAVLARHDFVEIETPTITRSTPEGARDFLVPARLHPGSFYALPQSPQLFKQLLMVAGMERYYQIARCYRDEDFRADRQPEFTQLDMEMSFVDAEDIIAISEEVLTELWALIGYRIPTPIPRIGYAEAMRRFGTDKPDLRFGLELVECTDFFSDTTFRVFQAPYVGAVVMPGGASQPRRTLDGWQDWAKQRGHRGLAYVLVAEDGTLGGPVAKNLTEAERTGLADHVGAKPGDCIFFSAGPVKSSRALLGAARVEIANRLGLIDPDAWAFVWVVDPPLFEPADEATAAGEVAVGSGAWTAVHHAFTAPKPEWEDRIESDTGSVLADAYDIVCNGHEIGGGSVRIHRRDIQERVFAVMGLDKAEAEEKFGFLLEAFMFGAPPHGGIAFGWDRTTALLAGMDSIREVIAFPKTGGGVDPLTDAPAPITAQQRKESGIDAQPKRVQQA

[2] = molecular target: Shiga toxin 2 (Escherichia coli O157:H7) (UniProt P09385+P09386); experiment: E. coli 0.157:H7 Shiga Toxin SOP - stx2 screening assay; type: functional; set-up: scale not given: direction of the effect not stated beside the values; conditions: 30 µM

Which Percent Effect [1] does the source give for O=C(c1ccc(Cl)cc1)N1CCCn2nnc(Cn3cccn3)c2C1 here?
The Percent Effect was -1.14%.

And the Percent Effect [2]?
The Percent Effect was -4.47%.

Which results are given for COCCN1CCC2(CCCN(C(=O)c3cnoc3C)C2)C1=O (configuration not stated)?
Percent Effect [1]: 0.137%; Percent Effect [2]: -23%

How did the Percent Effect [1] turn out when O=C(c1cccnc1-n1cncn1)N1CCN(CC2CC2)CC1 was run?
Its Percent Effect is 0.524%.

And the Percent Effect [2]?
The Percent Effect was -1.68%.

With COc1ccc(C(=O)N2CCCCC2c2nc(C)cs2)nn1 (configuration not stated) as the compound, how does the Percent Effect [1] read?
The Percent Effect was -4.46%.

And the Percent Effect [2]?
The Percent Effect was -31.3%.

Which results are given for O=S(=O)(Cc1ccccc1)N1CCCn2cnc(CN3CCCC3)c2C1?
Percent Effect [1]: 16%; Percent Effect [2]: -5.12%

Which results are given for Cc1cccc(CN2C(=O)CO[C@@H]3CN(CCO)C[C@H]32)c1?
Percent Effect [1]: -4.77%; Percent Effect [2]: 2.07%

Cc1cc(C)n(C2CCCN(C(=O)Cc3csc(C)n3)C2)n1 (configuration not stated) was tested. Which Percent Effect [1] did it give?
The Percent Effect was -6.85%.

What about the Percent Effect [2] of the same compound?
The Percent Effect was 5.9%.

For CC(C)(C)c1ncc2c(n1)CN(C(=O)c1ccncc1)C2, which Percent Effect [1] is on record?
The Percent Effect was 2.51%.

And the Percent Effect [2]?
The Percent Effect was -10.4%.

What does the source list for CN(C)CC1CSCCCN1C(=O)c1ccc(C(C)(C)C)cc1 (configuration not stated)?
Percent Effect [1]: -2.32%; Percent Effect [2]: 10.3%

Which results are given for Cc1nnc(CN2CCN(CC(O)c3cccc(F)c3)CC2)n1C (configuration not stated)?
Percent Effect [1]: -0.288%; Percent Effect [2]: 18.7%

For CCN(C)c1ncnc2c1CCN(C(=O)N1CCCC1)CC2, which Percent Effect [1] is on record?
Its Percent Effect is 9%.

And the Percent Effect [2]?
Its Percent Effect is -30.9%.

How did the Percent Effect [1] turn out when CCS(=O)(=O)N1CCOC2(CCCN(c3ccc(C)nn3)C2)C1 (configuration not stated) was run?
The Percent Effect was 3.41%.

What about the Percent Effect [2] of the same compound?
Its Percent Effect is -15.9%.

Which results are given for Cc1ccc(CN2CCC(c3nnc(CN4CCCCC4)n3C)CC2)o1?
Percent Effect [1]: -1.53%; Percent Effect [2]: -7.9%

Which results are given for Cc1noc(C2CCC3(CCN(C(=O)c4c(C)noc4C)CC3)O2)n1 (configuration not stated)?
Percent Effect [1]: -3.06%; Percent Effect [2]: 16.1%

Which results are given for CN(C)C(=O)NC1COC2(CCN(C(=O)Nc3ccccc3)CC2)C1 (configuration not stated)?
Percent Effect [1]: 7.1%; Percent Effect [2]: -15.4%

For O=C(NCc1cccc2cccnc12)N1CCC(n2cncn2)CC1, which Percent Effect [1] is on record?
The Percent Effect was -6.04%.

What about the Percent Effect [2] of the same compound?
The Percent Effect was 8.18%.

Which Percent Effect [1] does the source give for CC(CNC(=O)N1CCN(CC(F)F)CC1)Cc1cccs1 (configuration not stated) here?
Its Percent Effect is -1.76%.

What about the Percent Effect [2] of the same compound?
The Percent Effect was 0.53%.

Which results are given for CCc1noc(CNc2ccc(C(=O)N3CCCC(C)C3)cc2C)n1 (configuration not stated)?
Percent Effect [1]: -1.27%; Percent Effect [2]: 19.1%

With c1ccc(Oc2cc(CNCC3CNc4ccnn4C3)ccn2)cc1 (configuration not stated) as the compound, how does the Percent Effect [1] read?
Its Percent Effect is -8.46%.

What about the Percent Effect [2] of the same compound?
Its Percent Effect is -36.5%.

Cc1cc(CN2CCN(C(=O)c3sccc3C3CC3)CC2)on1 was tested. Which Percent Effect [1] did it give?
The Percent Effect was 0.922%.

What about the Percent Effect [2] of the same compound?
Its Percent Effect is 27%.

What does the source list for CNC(=O)C1Cn2ccnc2C2(CCN(CCF)CC2)O1 (configuration not stated)?
Percent Effect [1]: 2.17%; Percent Effect [2]: -8.7%

Which Percent Effect [1] does the source give for Cc1cc(C)cc(OCCC(=O)N2CCOCC2c2ncon2)c1 (configuration not stated) here?
Its Percent Effect is 5.48%.

What about the Percent Effect [2] of the same compound?
Its Percent Effect is 33.2%.

How did the Percent Effect [1] turn out when O=C(Cc1ccc2c(c1)OCCO2)N1CCCC(n2cccn2)C1 (configuration not stated) was run?
The Percent Effect was -1.07%.

What about the Percent Effect [2] of the same compound?
Its Percent Effect is 10.8%.

Which Percent Effect [1] does the source give for O=C(c1ccncc1)N1CCC(c2nc(O)cc(-c3cccnc3)n2)C1 (configuration not stated) here?
The Percent Effect was -1.81%.

And the Percent Effect [2]?
Its Percent Effect is 4.42%.

Which results are given for O=C(CC1CN(Cc2ccccc2)CCO1)Nc1ccccc1F (configuration not stated)?
Percent Effect [1]: -4.94%; Percent Effect [2]: -0.0564%

For CC(C)NC(=O)C1CN(C(N)=O)Cc2ccnn2C1 (configuration not stated), which Percent Effect [1] is on record?
The Percent Effect was -3.46%.

What about the Percent Effect [2] of the same compound?
Its Percent Effect is -5.82%.

Which Percent Effect [1] does the source give for CC(=O)N1CCN(C(=O)CCOc2ccc(C(C)C)cc2)CC1 here?
Its Percent Effect is -2.21%.

What about the Percent Effect [2] of the same compound?
The Percent Effect was 38.9%.

For CC(NC1(CNC(=O)Cn2cccn2)CCOCC1)c1ccccc1 (configuration not stated), which Percent Effect [1] is on record?
Its Percent Effect is -0.24%.

What about the Percent Effect [2] of the same compound?
Its Percent Effect is 10.6%.

Cc1cc(=O)[nH]c(CCNC(=O)C(c2ccc(F)cc2)N(C)C)n1 (configuration not stated) was tested. Which Percent Effect [1] did it give?
The Percent Effect was -1.19%.

And the Percent Effect [2]?
The Percent Effect was -71.7%.

For O=C(NCc1cn2c(n1)CN(CC1CCOCC1)CC2)C1CCC1, which Percent Effect [1] is on record?
Its Percent Effect is 0.662%.

And the Percent Effect [2]?
The Percent Effect was -18.2%.

How did the Percent Effect [1] turn out when Cc1cc(C[S+]([O-])CC(=O)NCC(C)C)no1 (configuration not stated) was run?
Its Percent Effect is -2.03%.

And the Percent Effect [2]?
Its Percent Effect is 4.91%.

How did the Percent Effect [1] turn out when CNC(=O)NC(=O)CN1CCC(c2cccc(F)c2)C1 (configuration not stated) was run?
The Percent Effect was -0.433%.

And the Percent Effect [2]?
The Percent Effect was 19.2%.

CCOC1COC2(CCN(S(=O)(=O)c3cccc(F)c3)CC2)C1 (configuration not stated) was tested. Which Percent Effect [1] did it give?
The Percent Effect was 16.4%.

What about the Percent Effect [2] of the same compound?
Its Percent Effect is -13%.

Which results are given for CC(Cn1cccn1)NC(=O)Nc1nccs1 (configuration not stated)?
Percent Effect [1]: -0.364%; Percent Effect [2]: 2.8%

For COc1ccccc1CN1CC[C@]2(C[C@H](OC)CO2)C1, which Percent Effect [1] is on record?
The Percent Effect was -1.25%.

What about the Percent Effect [2] of the same compound?
The Percent Effect was -21.1%.

What does the source list for CC1CCN(CCNC(=O)c2cncnc2C(C)C)CC1?
Percent Effect [1]: -2.54%; Percent Effect [2]: -18.7%

With COc1cccc(CNCc2c(C(C)C)nn(C)c2N(C)C)c1OC as the compound, how does the Percent Effect [1] read?
Its Percent Effect is -3.61%.

And the Percent Effect [2]?
Its Percent Effect is 31.1%.

O=C(CCc1ccccn1)N1CCN(C(=O)CC2CCCCC2)CC1 was tested. Which Percent Effect [1] did it give?
The Percent Effect was -2.28%.

What about the Percent Effect [2] of the same compound?
The Percent Effect was 3.5%.

Which results are given for COc1ccc(C(CO)NC(=O)Nc2cccnc2)cc1 (configuration not stated)?
Percent Effect [1]: -1.35%; Percent Effect [2]: -19.2%

With CCc1nccn1C1CCCN(C(=O)c2ccc(C(=O)NC)nc2)C1 (configuration not stated) as the compound, how does the Percent Effect [1] read?
The Percent Effect was 2.25%.

And the Percent Effect [2]?
Its Percent Effect is 2.77%.

For CCc1noc(C(C)N2CCN(c3ccc(C#N)cc3F)CC2)n1 (configuration not stated), which Percent Effect [1] is on record?
Its Percent Effect is 1.23%.

And the Percent Effect [2]?
The Percent Effect was 8.4%.

With O=C(COc1ccccc1)N1CCC[C@]2(C[C@H](OCC3CC3)CO2)C1 as the compound, how does the Percent Effect [1] read?
Its Percent Effect is 1.3%.

And the Percent Effect [2]?
The Percent Effect was -10.4%.

Which results are given for Cn1nc(CNC(=O)C2COc3ccccc3O2)cc1C1CC1 (configuration not stated)?
Percent Effect [1]: 6.34%; Percent Effect [2]: 17%

Which results are given for CCC(C)NC(=O)Cc1c(C)nc2c(c1C)c(=O)[nH]n2C (configuration not stated)?
Percent Effect [1]: 5.44%; Percent Effect [2]: -28.6%

With Cc1cc(C(F)(F)F)nn1CC(C)C(=O)Nc1ccncc1 (configuration not stated) as the compound, how does the Percent Effect [1] read?
Its Percent Effect is 2.67%.

And the Percent Effect [2]?
The Percent Effect was -18.1%.

For O=C(c1cnccn1)N1CCc2onc(CN3CCOCC3)c2C1, which Percent Effect [1] is on record?
Its Percent Effect is -0.84%.

What about the Percent Effect [2] of the same compound?
The Percent Effect was -5.1%.

For Cc1nc(C)n(CC2CCCN2Cc2nc3ccccc3n2C)n1 (configuration not stated), which Percent Effect [1] is on record?
Its Percent Effect is -7.69%.

And the Percent Effect [2]?
Its Percent Effect is 5.05%.

Which Percent Effect [1] does the source give for CC1CCCN(Cc2coc(-c3cccc(F)c3)n2)C1 (configuration not stated) here?
Its Percent Effect is -10.1%.

And the Percent Effect [2]?
The Percent Effect was 7.24%.

How did the Percent Effect [1] turn out when Cc1ccc(CCN2CCC(N(C)Cc3noc(C4CC4)n3)C2)cc1 (configuration not stated) was run?
The Percent Effect was -2.9%.

And the Percent Effect [2]?
Its Percent Effect is -69.9%.

How did the Percent Effect [1] turn out when Cc1n[nH]c(C)c1C1COCCN1C(=O)c1ccccc1 (configuration not stated) was run?
The Percent Effect was 2.68%.

And the Percent Effect [2]?
Its Percent Effect is -26%.

For O=C(NCCn1ccnc1)c1cccc(F)c1, which Percent Effect [1] is on record?
Its Percent Effect is 3.65%.

And the Percent Effect [2]?
The Percent Effect was 24.2%.

— ChEMBL document CHEMBL3988442, “University of Dundee, Small-Polar-MMV Screening Library” (2021)
